# Experimental data: PubChem BioAssay (NCATS)
# Values without a mark were called inactive. Inconclusive results are not listed. Calls of active or inactive are those of the source. Unless noted, calls come from the whole dose curve; as a rule, active = well fitted curve in either direction with a large enough effect (not every such curve was filed as active); inconclusive = small, poorly fitted or top-dose-only effect, or another doubt; inactive = flat fitted curve, though single readings scatter.
# Legend:
# [1] = NFAT Signaling Pathway (AID 444); settings: Jurkat NFAT-bla M1, carbachol, beta-lactamase ratio, 5 h; at 17.2 µM (top of the series) unless noted;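 note: carbachol stimulus at about its EC50 of 1 µM final; % is set by controls: 0 for no effect and ±100 for the full control effect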
# Method in brief: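 Read-out: CCF4 FRET ratio (460 nm/530 nm) after 1 h RT dye loading, used for %activity and AC50 from titration series. Cells: Jurkat NFAT-β-lactamase/M1 line, treated with compound plus 1 uM carbachol for 5 h, 37 °C.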
# [2] = target: Glucocorticoid receptor (Homo sapiens) (UniProt P04150); assay: GR-GFP Redistribution (AID 450;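 active = compounds whose dose series gives a full or clear partial fitted curve of increased nuclear translocation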; note: potency is the fitted concentration of half-maximal effect)
# Glucocorticoid receptor (Homo sapiens), sequence (P04150 whole entry, looked up): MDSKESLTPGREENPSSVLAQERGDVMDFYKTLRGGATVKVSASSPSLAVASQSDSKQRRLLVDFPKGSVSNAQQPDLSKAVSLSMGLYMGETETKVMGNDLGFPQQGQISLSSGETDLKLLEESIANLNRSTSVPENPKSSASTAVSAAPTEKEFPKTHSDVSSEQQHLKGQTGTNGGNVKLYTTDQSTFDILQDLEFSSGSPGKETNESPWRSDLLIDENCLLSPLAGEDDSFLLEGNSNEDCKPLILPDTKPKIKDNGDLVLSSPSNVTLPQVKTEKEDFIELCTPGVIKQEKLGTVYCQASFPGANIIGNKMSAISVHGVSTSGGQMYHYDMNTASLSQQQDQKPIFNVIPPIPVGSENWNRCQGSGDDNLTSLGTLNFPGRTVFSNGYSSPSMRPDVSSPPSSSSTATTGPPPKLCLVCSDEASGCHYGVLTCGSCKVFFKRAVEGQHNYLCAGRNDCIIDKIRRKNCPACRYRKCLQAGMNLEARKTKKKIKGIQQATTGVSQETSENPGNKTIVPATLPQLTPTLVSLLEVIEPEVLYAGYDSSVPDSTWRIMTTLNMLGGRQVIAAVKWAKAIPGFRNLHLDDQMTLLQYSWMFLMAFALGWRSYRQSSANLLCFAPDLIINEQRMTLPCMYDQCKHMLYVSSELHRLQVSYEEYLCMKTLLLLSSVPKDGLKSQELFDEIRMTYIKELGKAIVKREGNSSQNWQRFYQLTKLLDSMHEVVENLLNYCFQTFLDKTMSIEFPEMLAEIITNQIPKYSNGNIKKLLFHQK
# [3] = Stat Signaling Pathway (AID 446); settings: ME-180 SIE beta-lactamase reporter, IL-6 stimulated, 5 h; at 17.2 µM (top of the series) unless noted;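 note: ME-180 cervical cancer cells given 40 pM IL-6 alongside compound; SIE-controlled beta-lactamase reporter measured as 460/530 nm FRET emission ratio; % is set by controls: 0 for no effect and ±100 for the full control effect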
# Method in brief: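 IL-6/STAT signaling read in ME-180 cells via an SIE beta-lactamase reporter. Stimulus was 40 pM IL-6 (its AC50) for 5 hrs, so both activation and inhibition register.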
# [4] = qHTS Assay for Identification of Small Molecule Agonists for Hypoxia Response Element Signaling Pathway (AID 914; active = well fitted activation curve with a large enough effect in the signal ratio, with a control signal flat, not every such curve was filed as active; the % refers to the signal ratio; note: potency is the fitted concentration of half-maximal effect; for activation: % of control where 0% means no effect); settings: ME-180 (cervical carcinoma) HRE-bla reporter, beta-lactamase ratio, CoCl2, 17 h; activation: hits give high values
# Method in brief: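 Read-out: CCF4 FRET ratio of 460nm to 530nm emission (excitation 405nm) after 2.5 hours at room temperature, taken from HRE-bla ME-180 cells that had been exposed to compound and EC50 CoCl2 for 17 hours.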
smiles,measurement,setting,value
CC(=Nc1cccc(O)c1)c1sc2ccccc2c1O,"activity change, negative = inhibition",[1],-27.3%
same,Potency,[2],> 20.6 µM
CC1(C)Cc2c(C#N)c(OCC(=O)c3ccc(Cl)cc3)nc(-c3ccoc3)c2CO1,"activity change, negative = inhibition",[1],-4.81%
same,Potency,[2],> 20.6 µM
CCN(CC)CCOC(=O)c1c(C)n(C)c2ccc(OC)cc12,"activity, negative = inhibition",[3],11.9%
same,Potency,[2],> 20.6 µM
CCCCNc1c(CN)cnc2cc(Cl)ccc12,"activity, negative = inhibition",[3],-10.8% [at 7.69 µM]
COc1ccc(-c2nnc3sc(-c4ccccc4OC)nn23)cc1,"activity change, negative = inhibition",[1],-23.6%
same,Potency,[2],> 20.6 µM
COc1ccc(C(=O)C(CN2CCCC2)c2ccccc2)cc1 (centres undefined),"activity, negative = inhibition",[3],-8.3%
same,Potency,[2],> 20.6 µM
COc1ccc(NC(=O)CSC2=C(C#N)C(c3ccco3)C3=C(CCCC3=O)N2)c(OC)c1 (centres undefined),"activity change, negative = inhibition",[1],-6.5%
same,"activity, negative = inhibition",[3],-8.16%
same,Potency,[2],> 20.6 µM
same,activation,[4],-27.4%
Cc1ccc(N2CC(C(=O)Nc3ccc(N(C)C)cc3)CC2=O)cc1C (centres undefined),"activity change, negative = inhibition",[1],21.8%
same,Potency,[2],> 20.6 µM
COc1ccc(C(=O)CSC2=C(C#N)C3(CCCCC3)C(C#N)=C(N)N2)cc1,"activity change, negative = inhibition",[1],14.6%
same,Potency,[2],> 20.6 µM
CCOC(=O)CSc1nc(N)c(C(=O)Nc2ccc(N(C)C)cc2)s1,"activity change, negative = inhibition",[1],0.0938%
same,Potency,[2],> 20.6 µM
CCOC(=O)c1cc2c(=O)n3cccc(C)c3nc2n(C)c1=N,"activity change, negative = inhibition",[1],-13%
same,Potency,[2],> 20.6 µM
same,Potency,[4],6.31 µM (active)
O=C(O)C1CC=CCC1C(=O)N1CCN(c2nc(-c3ccccc3)c3ccccc3n2)CC1 (centres undefined),"activity change, negative = inhibition",[1],-12%
same,"activity, negative = inhibition",[3],9.49%
same,Potency,[2],> 20.6 µM
same,Potency,[4],3.98 µM (active)
O=C(COc1ccc(-c2nnc(N3CCCCC3)c3ccccc23)cc1)N1CCCCC1,"activity change, negative = inhibition",[1],-4.72%
same,Potency,[2],> 20.6 µM
CC(C)OC(=O)c1c2nc3ccccc3nc2n2c1[nH]c(=O)c1ccccc12,"activity, negative = inhibition",[3],-17%
same,Potency,[2],> 20.6 µM
OC1(C2(O)CC(c3ccccc3)ON2)CCCCC1 (centres undefined),"activity change, negative = inhibition",[1],-7.93%
same,"activity, negative = inhibition",[3],-6.74%
same,Potency,[2],> 20.6 µM
same,activation,[4],-4.48%
CCSc1nc(N)c(C#N)c(-c2ccccc2Cl)c1C#N,"activity change, negative = inhibition",[1],-7.47%
same,Potency,[2],> 20.6 µM
Cc1ccc(NC(=O)CSC2=C(C#N)C(c3ccc4c(c3)OCO4)CC(=O)N2)cc1C (centres undefined),"activity change, negative = inhibition",[1],-0.339%
same,Potency,[2],> 20.6 µM
Cc1c(NC(=O)c2coc(=O)c(Br)c2)c(=O)n(-c2ccccc2)n1C,"activity change, negative = inhibition",[1],-128% (active)
same,Potency,[2],> 20.6 µM
COc1ccccc1C(=O)NC(=Nc1nc2ccccc2o1)NC(=O)c1ccccc1OC,"activity change, negative = inhibition",[1],-110% (active)
same,Potency,[2],> 20.6 µM
CCOC(=O)c1c(-c2cccs2)csc1NC(=O)c1ccncc1,"activity change, negative = inhibition",[1],27.6%
same,"activity, negative = inhibition",[3],1.61%
same,Potency,[2],> 20.6 µM
same,Potency,[4],6.31 µM (active)
NCCN1C(=O)c2ccccc2[C@@]1(O)c1ccc(Cl)cc1,"activity, negative = inhibition",[3],2.46% [at 7.69 µM]
